# Assay outcomes: PubChem BioAssay, SRMLSC
# Spn PMK inh: S. pneumoniae PMK inhibition. purified PMK, PK/LDH-coupled NADH absorbance 340 nm. inhibition, % at 10 µM. actives 0.49% (n = 65,000). AID 539;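 active = top-ranked compounds by inhibition in the single 10 µM screen, taking a fixed number of the strongest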;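 also: 0% = full reaction with DMSO carrier and 100% = background rate without enzyme reaction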
# DPM-DC inhibit: inhibitors of Streptococcus pneumoniae diphosphomevalonate decarboxylase | purified DPM-DC, PK/LDH coupled NADH fluorescence | calls only at 10 µM | actives 0.49% (n = 65,000);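 active = the 320 compounds with the highest percent inhibition in the single-dose primary screen, excluding strongly autofluorescent ones, cut at about 32% in these data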;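 also: kinetic rate of NADH fluorescence loss reporting ADP formed by the decarboxylase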
# NADH enzymes: inhibition of NAD/NADH coupling enzymes, library profiling. IC50, µM (series often up to 10 µM), for the others: at the top dose inhibition. coupled PK/LDH NADH assays, four targets. actives 0.02% (n = 65,000);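 active = single-dose screening hits from any of four coupled enzyme assays that gave an IC50 when retested across doses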;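 also: the DPM-DC format reads NADH fluorescence rather than 340 nm absorbance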
# Autofluor 339: intrinsic fluorescence of library compounds, ex339/em460 – biochemical, MLSMR library, data from DPM-DC assay, artefact control, profiling panel | compound autofluorescence, ex339/em460 nm, NADH buffer; active compounds read high; 1 = no-compound wells, NADH background | fluorescence fold increase at 10 µM | actives 5.5% (n = 65,000);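 active = at 10 µM, mean starting fluorescence two-fold or more over control wells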;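 also: signal is the first read of a kinetic run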
# A340 absorber: absorbance at 340 nm; compound absorbance at 340 nm, fold over control; fold change at 10 µM; 65,000 tested, under 10 active; AID 708;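 active = at 10 µM dose, initial 340 nm absorbance at least 2 fold that of control wells; inactive = change under 2 fold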;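 also: initial absorbance extrapolated from kinetic A340 decline of NADH oxidation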
# Spn MK inh: inhibitors of Streptococcus pneumoniae mevalonate kinase. purified MK, PK/LDH-coupled NADH absorbance 340 nm. inhibition, % at 10 µM. actives 0.48% (n = 65,000);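 active = ranked among the strongest by inhibition in the single 10 µM screen, a fixed top-ranked set picked for dose follow-up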
# The depositor's hits bear a star; i = inactive; . = no result given; + = active, no number. Most compounds without a hit are left out; they make up all but 6.3% or so of the library.
SMILES,Spn PMK inh,DPM-DC inhibit,NADH enzymes,Autofluor 339,A340 absorber,Spn MK inh
CCOC(=O)CC1C(=O)NCCN1C(=O)c1cc2c(=O)n3cccc(C)c3nc2s1 (configuration not stated),15,.,10%,2.1*,1.1,4
CCCCS(=O)(=O)c1sc2nc3c(cc2c1N)CCCC3,6,.,8%,3.3*,1.1,10
COc1ccccc1-c1nc(C#N)c(N2CCN(c3cccc(Cl)c3)CC2)o1,18,.,18%,3.5*,0.91,17
CCCc1c(C)c2ccc(OCC(C)=O)cc2oc1=O,6,.,6%,5.1*,1.1,6
O=c1c2ccccc2nc2n1CCCS2,1,i,0%,1.1,1.1,0
Cc1cc(=O)oc2cc(OCc3ccc(S(=O)(=O)N4CCOCC4)cc3)ccc12,0,.,1%,2.1*,1.1,2
Cc1ccc(CN2CCN(C(=O)C3CCC3)CC2)cc1,+,i,6%,1,1,8
COC(=O)c1cc(OC)c(OC)cc1NC(=O)c1ccoc1C,5,.,4%,3.3*,1.1,3
COc1ccc2nc(-c3ccccc3)[nH]c2c1,1,.,4%,2.3*,1.1,6
CCOc1ccc2[nH]c(C)c(CN3CCOCC3)c(=O)c2c1,16,i,13%,1.6,1.1,7
CC1CN(C(=O)c2cc3c(=O)n4ccccc4nc3s2)CC(C)O1 (configuration not stated),18,.,9%,4.9*,1.1,0
CC1(C)Cc2ccccc2-c2nnc(SCC(=O)Nc3nc4ccccc4s3)n21,12,i,4%,1.1,1,1
O=C(Nc1cccc(-c2cn3cccnc3n2)c1)c1ccco1,11,.,6%,5.4*,1.1,0
CCOC(=O)c1[nH]c2ccccc2c1NC(=O)c1ccc(Br)o1,0,i,20%,0.91,1,54*
O=C(CN1C2CCC1CC(NC(=O)Nc1ccccc1)C2)NCc1ccco1 (configuration not stated),3,i,4%,1,1,9
CCOC(=O)C1CCN(C(=O)Cc2ccc(OC)c(OC)c2)CC1,22,i,8%,1.1,1,2
COc1ccc(-c2nnc(SCC(=O)NC(C)c3ccccc3)o2)cc1 (configuration not stated),9,i,2%,1.1,1,11
Cc1nc2ccccc2n1CCC(=O)Nc1cccc(F)c1,12,i,4%,1,1,0
O=c1cnn(-c2ccccc2)c(-c2ccccc2)c1,30,i,13%,1.1,1,8
COC(=O)c1ccc(COC(=O)c2ccc(-n3cnnn3)cc2)o1,0,i,3%,1.1,1.1,8
Cc1cccc(C2CC(c3ccc(Br)cc3)Nc3nc(N)nn32)c1 (configuration not stated),1,i,2%,1.1,0.99,12
COc1cccc(/C=N/n2c(C)nc3ccccc32)c1OC,4,i,3%,1.1,1,6
COCCn1c(C)cc2c(c1=O)C(c1ccccc1F)C(C#N)=C(N)O2 (configuration not stated),26*,i,9%,1.1,1,2
COCc1cc(C)nc(N)c1C#N,1,.,1%,2,1.1,1
COc1cc(NC(=O)c2ccc3c(c2)OCO3)ccc1NC(=O)C(C)C,7,i,7%,1.5,1.1,0
SMILES,Spn PMK inh,DPM-DC inhibit,NADH enzymes,Autofluor 339,A340 absorber,Spn MK inh
Cc1ccc2oc(-c3ccc(NC(=O)c4ccc5c(c4)OCO5)cc3)nc2c1,4,.,2%,3.7*,1.1,0
CC12CCC(=O)N1C(C(=O)O)Cc1c2[nH]c2ccccc12 (configuration not stated),13,i,5%,1.1,1,2
CCOc1ccc(OCC(=O)N2CCOCC2)cc1,0,i,4%,1.1,1.1,11
O=C(O)c1ccccc1NS(=O)(=O)c1ccc2c3c(cccc13)C(=O)N2,8,i,7%,1.1,1,13
O=C(NCc1ccccc1)N(Cc1cc2cc3c(cc2[nH]c1=O)OCCO3)CC1CCCO1 (configuration not stated),4,.,3%,3.7*,1.1,2
CCN(CC)C(=O)c1cc2c(=O)n3ccccc3nc2s1,0,.,1%,2.1*,1.1,2
COc1ccc(Cl)cc1NC(=O)c1nc2nc(C)cc(C(F)F)n2n1,10,i,8%,1.2,1.1,11
Cc1c(-c2ccccc2)nc(N)c(C#N)c1-c1ccco1,11,i,7%,2.6*,1.1,10
N#Cc1nc(-c2ccccc2Cl)oc1N1CCOCC1,0,.,0%,2*,1,0
Cc1ccc2nc(NC(=O)c3ccc(Cl)s3)sc2c1,5,.,3%,2.1*,1.1,1
O=C(COC(=O)Cc1cccs1)Nc1ccccc1,10,i,3%,1.1,0.99,0
Cc1cccc(NS(=O)(=O)c2ccccc2)n1,1,.,4%,2.1*,1.1,6
CC1(C)Cc2ccccc2-c2nc(NCCCO)n(-c3ccccc3)c(=O)c21,5,.,5%,2.1*,1.1,4
CCCn1c(Nc2nc3ccccc3n2C)nc2ccccc21,4,i,4%,2.1*,1.2,5
CC1CC(C)CN(CCCNC(=O)Cn2ncc3c(=O)oc4ccccc4c32)C1 (configuration not stated),7,+,18%,0.57,0.99,10
COc1cc(C2Nc3cccc4cccc(c34)N2)ccc1OC(C)=O,12,i,7%,1.5,1.1,8
CN1CC=C2C(C#N)=C(N)C(C#N)(C#N)C(CCc3ccccc3)C2C1 (configuration not stated),1,i,6%,2*,1,3
CCOc1ccccc1Nc1nc(N)nc(CN(C)C2CCCCC2)n1,10,i,10%,1.1,1,13
O=C(NCc1ccco1)c1ccc2c(=O)n(CC3CCCO3)c(=S)[nH]c2c1 (configuration not stated),10,i,2%,1,1,5
O=C(NCc1ccco1)c1cccn2c(=O)c3sccc3nc12,0,.,2%,2.5*,1.1,9
N=c1c(C(=O)NCc2ccccc2)cc2c(=O)n3ccccc3nc2n1Cc1ccco1,0,i,6%,1.9,1,0
COc1ccc(OC)c2c(C)cc(NCCN3CCOCC3)nc12,10,.,8%,2.1*,1.1,5
